# Experimental data published in PubChem BioAssay.
# Where “and” joins values, the source holds several entries; their conditions need not be identical. Equal values may be shown once. A number with no mark means an inactive call. For some of these results: Entries with a potency or affinity are not part of this list. Calls of active or inactive are those of the source. Unless noted, the rule behind the calls is not given here.
# How the values were obtained:
# [1] = antimalarial activity against Dd2 strain (AID 2302;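 active = growth inhibition above 50% at the single 2 µM test dose, taken to imply half-maximal potency below 2 µM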;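 note: 0% = DMSO untreated growth and 100% = chloroquine plus artemisinin killed control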); settings: P. falciparum Dd2 in RBCs, LDH growth readout, 72 h; at 2 µM; active compounds read high
# [2] = HepG2 cytotoxicity, primary screen, cytotoxicity control for P. falciparum antimalarial project, cell-based, ATP luminescence (AID 2303;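 active = inhibition above 50%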;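 note: 0% = DMSO wells and 100% = digitonin-killed cells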); settings: HepG2 viability, 24-48 h, at 10 µM, active compounds read high
# [3] = biological target: L-lactate dehydrogenase (Plasmodium falciparum (isolate CDC / Honduras)) (UniProt Q27743); assay: PfLDH activity inhibition – cell lysate, 3D7 strain, counter-screen for P. falciparum growth inhibition project (AID 2304);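 note: 0% = vehicle and 100% = reference inhibitor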; settings: P. falciparum 3D7 crude extract, LDH APAD/NBT absorbance; at 2 µM; active compounds read high
# [4] = inhibition of 3D7 malaria parasite growth – strain 3D7 (AID 2306);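 note: 0% = DMSO wells and 100% = chloroquine plus artemisinin control wells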; settings: P. falciparum 3D7 erythrocytic growth, LDH absorbance, 72 h; at 2 µM; active compounds read high
# [5] = biological target: Calcium-dependent protein kinase 1 (Plasmodium falciparum (isolate 3D7)) (UniProt P62344); assay: PfCDPK1 kinase inhibitors, biochemical, TCAMS library (AID 1159585; cut-off not given, nearly all actives have IC50 up to about 0.98 µM;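 note: inhibitors leave more ATP so luminescence rises with inhibition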); settings: recombinant PfCDPK1, Kinase-Glo ATP depletion luminescence
# [6] = biological target: Plasmodium falciparum protein kinase 6 (PK6, PF3D7_1337100) (UniProt Q8IDW1); assay: PfPK6 kinase inhibitors, biochemical, TCAMS library (AID 1159586); settings: recombinant PfPK6, Kinase-Glo ATP depletion luminescence
# [7] = biological target: Protein kinase 7 (PK7), Plasmodium falciparum 3D7 (PF3D7_0213400) (UniProt Q7YTF7); assay: inhibition of Plasmodium PK7 catalytic activity – biochemical, TCAMS antimalarial set, Kinase-Glo luminescence (AID 1159587); settings: recombinant PfPK7, Kinase-Glo ATP depletion luminescence
# [8] = biological target: Calcium-dependent protein kinase 4 (Plasmodium falciparum (isolate 3D7)) (UniProt Q8IBS5); assay: PfCDPK4 kinase inhibitors, biochemical, TCAMS library (AID 1159588; cut-off not given, nearly all actives have IC50 up to about 0.91 µM); settings: recombinant PfCDPK4, Kinase-Glo ATP depletion luminescence
# Sequence of Calcium-dependent protein kinase 4 (Plasmodium falciparum (isolate 3D7)) (Q8IBS5 whole entry, looked up): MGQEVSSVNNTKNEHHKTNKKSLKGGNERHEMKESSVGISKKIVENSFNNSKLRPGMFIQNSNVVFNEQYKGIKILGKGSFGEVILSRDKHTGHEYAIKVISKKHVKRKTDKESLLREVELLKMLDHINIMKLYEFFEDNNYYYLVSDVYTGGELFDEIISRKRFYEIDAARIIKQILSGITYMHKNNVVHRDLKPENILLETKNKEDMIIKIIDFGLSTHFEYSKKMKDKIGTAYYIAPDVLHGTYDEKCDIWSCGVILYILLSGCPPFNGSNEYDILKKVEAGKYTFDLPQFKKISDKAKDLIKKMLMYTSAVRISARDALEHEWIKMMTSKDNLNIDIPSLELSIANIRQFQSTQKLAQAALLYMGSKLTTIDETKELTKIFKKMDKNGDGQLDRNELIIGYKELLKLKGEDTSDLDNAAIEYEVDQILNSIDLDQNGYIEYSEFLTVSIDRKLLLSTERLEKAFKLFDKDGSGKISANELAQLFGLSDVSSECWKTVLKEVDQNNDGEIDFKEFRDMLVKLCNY
# Sequence of Calcium-dependent protein kinase 1 (Plasmodium falciparum (isolate 3D7)) (P62344 whole entry, looked up): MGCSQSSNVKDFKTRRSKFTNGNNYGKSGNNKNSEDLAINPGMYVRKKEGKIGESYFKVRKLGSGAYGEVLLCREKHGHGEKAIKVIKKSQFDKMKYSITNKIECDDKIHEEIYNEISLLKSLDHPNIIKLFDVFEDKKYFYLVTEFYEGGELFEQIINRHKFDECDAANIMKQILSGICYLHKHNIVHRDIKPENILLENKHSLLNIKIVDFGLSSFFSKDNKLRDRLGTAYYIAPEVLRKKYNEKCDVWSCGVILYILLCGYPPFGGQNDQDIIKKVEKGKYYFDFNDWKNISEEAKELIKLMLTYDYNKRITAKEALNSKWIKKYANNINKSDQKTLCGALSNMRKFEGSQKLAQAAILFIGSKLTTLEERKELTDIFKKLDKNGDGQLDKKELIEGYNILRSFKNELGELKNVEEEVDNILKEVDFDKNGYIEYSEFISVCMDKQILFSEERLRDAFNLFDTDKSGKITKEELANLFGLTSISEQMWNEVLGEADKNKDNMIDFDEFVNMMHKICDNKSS
# Sequence of Plasmodium falciparum protein kinase 6 (PK6, PF3D7_1337100) (Q8IDW1 1-305): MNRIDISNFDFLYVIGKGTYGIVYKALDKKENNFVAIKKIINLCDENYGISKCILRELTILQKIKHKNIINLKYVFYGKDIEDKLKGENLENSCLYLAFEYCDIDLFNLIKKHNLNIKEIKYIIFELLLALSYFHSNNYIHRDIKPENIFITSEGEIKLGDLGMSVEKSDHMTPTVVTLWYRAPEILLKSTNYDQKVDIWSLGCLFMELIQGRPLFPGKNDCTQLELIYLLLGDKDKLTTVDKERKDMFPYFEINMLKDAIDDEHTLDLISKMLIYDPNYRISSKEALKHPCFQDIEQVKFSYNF
# Sequence of Protein kinase 7 (PK7), Plasmodium falciparum 3D7 (PF3D7_0213400) (Q7YTF7 1-343): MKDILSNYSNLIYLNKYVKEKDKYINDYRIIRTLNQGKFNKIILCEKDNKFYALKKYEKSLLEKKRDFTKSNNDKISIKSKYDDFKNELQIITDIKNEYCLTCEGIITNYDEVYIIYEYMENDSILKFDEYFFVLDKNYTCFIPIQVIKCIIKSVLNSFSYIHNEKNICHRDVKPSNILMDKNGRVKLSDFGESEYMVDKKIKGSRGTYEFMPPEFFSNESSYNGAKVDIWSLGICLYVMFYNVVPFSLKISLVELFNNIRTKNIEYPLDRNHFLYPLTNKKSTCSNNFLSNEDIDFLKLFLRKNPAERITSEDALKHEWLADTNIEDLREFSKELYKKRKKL
# Sequence of L-lactate dehydrogenase (Plasmodium falciparum (isolate CDC / Honduras)) (Q27743 whole entry, looked up): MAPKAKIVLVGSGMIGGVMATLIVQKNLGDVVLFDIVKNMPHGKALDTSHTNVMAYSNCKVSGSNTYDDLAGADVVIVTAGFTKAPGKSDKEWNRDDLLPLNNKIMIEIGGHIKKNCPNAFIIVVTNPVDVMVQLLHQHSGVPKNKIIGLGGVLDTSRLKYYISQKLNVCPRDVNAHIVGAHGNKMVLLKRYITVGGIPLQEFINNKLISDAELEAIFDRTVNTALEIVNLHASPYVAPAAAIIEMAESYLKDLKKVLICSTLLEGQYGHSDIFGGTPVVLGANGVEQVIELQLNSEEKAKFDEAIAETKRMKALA
Structure (SMILES),growth inhibition [1],inhibition [2],inhibition [3],growth inhibition [4],outcome [5],outcome [6],outcome [7],outcome [8]
CN1[C@@H]2CC[C@H]1c1cc(NC(=O)c3cc(-c4ccc(Cl)cc4)cs3)ccc12,35%,62% (active),-2%,90% (active),inactive,inactive,inactive,inactive
C[C@H](Cc1ccc(OCCCCCCOc2ccccc2)cc1)NC[C@H](O)c1cccc(Cl)c1,99% (active),21%,7%,93% (active),inactive,inactive,inactive,inactive
CN(CC(=O)N1CCN(S(=O)(=O)c2cccc(Cl)c2)CC1CN1CCCC1)c1ccc(Cl)c(Cl)c1 (centres undefined),32%,32%,-1%,89% (active),inactive,inactive,inactive,inactive
COC(=O)c1ccc(CC(C)NCC(O)c2cccc(I)c2)cc1 (centres undefined),54% (active),15%,-2%,87% (active),inactive,inactive,inactive,inactive
Cc1ccc(CC(C)NCC(O)c2cccc(C(F)(F)F)c2)c(C)c1 (centres undefined),99% (active),3%,-1%,99% (active),inactive,inactive,inactive,inactive
CC(C)CNCc1ccc(-c2cccc(CN(C(=O)Nc3ccccc3)C3CCN(Cc4ccccc4)CC3)c2)cc1,95% (active),48%,4%,101% (active),inactive,inactive,inactive,inactive
O=C(/C=C/c1cc(C(F)(F)F)ccc1F)N1CCC(CN2CCC(c3c[nH]c4ccccc34)CC2)CC1,14%,22%,-1%,96% (active),inactive,inactive,inactive,inactive
CC(Cc1ccc(OCCOc2ccccc2)cc1)NCC(O)c1cccc(Cl)c1 (centres undefined),99% (active),12%,1%,99% (active),inactive,inactive,inactive,inactive
COCCNCc1cccc(-c2cccc(CN(C(=O)Nc3ccccc3)C3CCN(Cc4ccccc4)CC3)c2)c1,65% (active),28%,-1%,100% (active),inactive,inactive,inactive,inactive
N#Cc1c(Cl)cccc1Oc1ccc(S(=O)(=O)N2CCC(CN3CCC(c4c[nH]c5ccccc45)CC3)CC2)cc1,67% (active),36%,4%,100% (active),inactive,inactive,inactive,inactive
CC(=O)Nc1ccc(OCCN(CC(C)C)c2ccc(C#N)c(C(F)(F)F)c2)c(Cl)c1,94% (active),13%,2%,94% (active),inactive,inactive,inactive,inactive
CC(=O)Nc1ccc(CN2CCC(N(C)c3cc(NC(=O)c4ccc(F)cc4)ccn3)CC2)cc1,5%,0%,-1%,95% (active),inactive,inactive,inactive,inactive
CC[C@H]1CN2CC[C@H]1C[C@H]2[C@H](O)c1cc(-c2ccccc2F)nc2ccc(OC)cc12,98% (active),13%,1%,99% (active),inactive,inactive,inactive,inactive
CC(C)C[C@H](Nc1ccc(C#N)c2ccccc12)C(=O)N[C@@H]1CCCc2ccccc21,100% (active),38%,10%,99% (active),inactive,inactive,inactive,inactive
Cc1[nH]c2ccccc2c1C1=CCN(CCCCC2(C)C(=O)Nc3cccc(F)c32)CC1 (centres undefined),90% (active),9%,-4%,95% (active),inactive,inactive,inactive,inactive
O=C(/C=C/c1cc(C(F)(F)F)ccc1F)NC1CCC(CN2CCC(c3c[nH]c4ccccc34)CC2)CC1 (centres undefined),66% (active),5%,-5%,101% (active),inactive,inactive,inactive,inactive
Cc1ccc(/C=C/C(=O)NC2CCC(CN3CCC(c4c[nH]c5ccccc45)CC3)CC2)cc1 (centres undefined),66% (active) and 69% (active),32% and 41%,-2% and 3%,101% (active),inactive,inactive,inactive,inactive
CC(C)CNCc1ccc(-c2ccc(CN(C(=O)Nc3ccccc3)C3CCN(Cc4ccccc4)CC3)cc2)cc1,61% (active),27%,-4%,101% (active),inactive,inactive,inactive,inactive
Cc1ccccc1C1=CCN(CCCN2c3ccccc3Sc3ccc(Cl)cc32)CC1,30%,14%,5%,90% (active),inactive,inactive,inactive,inactive

Structure (SMILES),growth inhibition [1],inhibition [2],inhibition [3],growth inhibition [4],outcome [5],outcome [6],outcome [7],outcome [8]
O=C(/C=C/c1ccc(Cl)c(Cl)c1)N1CC[C@H]2C[C@H](N3CCC(c4c[nH]c5ccccc45)CC3)CC[C@@H]2C1,99% (active),31%,0%,100% (active),inactive,inactive,inactive,inactive
CN(C(=O)OCc1ccccc1)C1CCC(CCN2CCC3(CC2)C(=O)NCN3c2cccc(C(F)(F)F)c2)(c2ccccc2)CC1 (centres undefined),72% (active),19%,-2%,80% (active),inactive,inactive,inactive,inactive
CN(c1cc(NC(=O)c2ccc(F)cc2)ccn1)C1CCN(Cc2cccc(C#N)c2)CC1,83% (active),73% (active),1%,97% (active),inactive,inactive,inactive,inactive
COc1ccc(F)cc1-c1csc(N(c2ccc(F)cc2)C2CCNCC2)n1,-3%,15%,-1%,94% (active),inactive,inactive,inactive,inactive
O=C(CCc1ccco1)NC1CCN(CC2(c3ccc(Cl)cc3)CCC2)CC1,67% (active),-12%,-2%,99% (active),inactive,inactive,inactive,inactive
CC(C)(C)c1cc(/C=C/C(=O)NC2CCC(CN3CCC(c4c[nH]c5ccccc45)CC3)CC2)cc(C(C)(C)C)c1O (centres undefined),100% (active),98% (active) and 99% (active),-3% and -5%,101% (active) and 102% (active),inactive,inactive,inactive,inactive
CC(Cc1ccc(SC(C)C)cc1)NCC(O)c1cccc(Cl)c1 (centres undefined),97% (active),5%,-3%,99% (active),inactive,inactive,inactive,inactive
COc1ccc(CC(C)NCC(O)c2cccc(Br)c2)cc1 (centres undefined),93% (active),10%,-1%,99% (active),inactive,inactive,inactive,inactive
COc1cccc(/C=C/C(=O)NC2CCC(CN3CCC(c4c[nH]c5ccccc45)CC3)CC2)c1 (centres undefined),26% and 38%,19% and 30%,-1% and 6%,94% (active) and 100% (active),inactive,inactive,inactive,inactive
CCCCCCCc1cc(O)c2c(c1)OC(C)(C)c1ccncc1-2,52% (active),-7%,0%,95% (active),inactive,inactive,inactive,inactive
CC(C)CNCc1cccc(-c2ccccc2CN(C(=O)Nc2ccccc2)C2CCN(Cc3ccccc3)CC2)c1,68% (active),36%,-2%,100% (active),inactive,inactive,inactive,inactive
COC(=O)c1ccc(CC(C)NCC(O)c2cccc3ccccc23)cc1 (centres undefined),82% (active),3%,4%,96% (active),inactive,inactive,inactive,inactive
Cc1[nH]c2ccccc2c1C1=CCN(C[C@H]2C[C@@H]2C(=O)c2ccccc2)CC1,88% (active),18%,-3%,95% (active),inactive,inactive,inactive,inactive
Cc1[nH]c2cc(F)ccc2c1C1=CCN(CCCCC2(C)C(=O)Nc3c(F)cccc32)CC1 (centres undefined),89% (active),15%,-7%,96% (active),inactive,inactive,inactive,inactive
CC(Cc1ccc(C2=CCNCC2)cc1)NCC(O)c1cccc(C(F)(F)F)c1 (centres undefined),-2%,27%,0%,89% (active),inactive,inactive,inactive,inactive
COc1ccc(CN(C2CC2)C(C)C(=O)c2[nH]c(C)c(C(C)=O)c2C)cc1 (centres undefined),64% (active),40%,-3%,98% (active),inactive,inactive,inactive,inactive
CCN(Cc1ccccc1)CC(O)c1ccc(Cl)c(Cl)c1 (centres undefined),71% (active),2%,1%,96% (active),inactive,inactive,inactive,inactive
Brc1cnc(NC2=NCCN2)c(Br)c1,-1%,-6%,-3%,99% (active),inactive,inactive,inactive,inactive
C[C@H](Cc1ccc(OCCCCCCOc2ccccc2)cc1)NC[C@@H](O)c1cc(Br)no1,70% (active),21%,5%,94% (active),inactive,inactive,inactive,inactive
